From PubChem
Only some compounds are listed: those with a hit (about 7.2% of all), similar ones and a draw of the others.
RE007 growth inh: less growth of the S. pombe RE007 Vpr strain | S. pombe RE007 Vpr strain, BacTiter-Glo ATP luminescence, 24 h | AID 651644 | Potency, µM (highest dose often 92.2 µM), for inactives: at the highest dose activity change, negative = less growth, actives largely listed as inhibitors | hit rate 0.21% among 360,000; active = well fitted falling curve with a large enough effect; inconclusive = small, poorly fitted or top-dose-only effect; inactive = no such curve, though single readings can be large or run the other way; also: nearly all actives have a fitted effect of over 50% in size
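Fission yeast strain RE007, carrying one chromosomally integrated HIV-1 vpr copy, was seeded at OD 0.01 in PMG+AL medium with 23 nL pinned compound. After 24 h at 30 °C and 99% humidity, viability was read by BacTiter-Glo luminescence.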
HCV inh: blocks hepatitis C virus; Huh7.5.1 HCVcc-Cre infection, luciferase reporter, 44 h; Potency, µM (doses to about 41.8 µM), for the others: at the highest dose activity change, negative = inhibition, usual class: inhibitors; hit rate 3.4% among 340,000; AID 651820
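1,000 cells/well; 4 h culture; + compound; + HCVcc-Cre (~0.5 moi); 44 h; luciferase substrate, RT 15 min; read 15 sec.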
MARV entry inh: inhibitors of Marburg virus binding or cell entry; Marburg virus pseudotyped entry inhibition, cell reporter; Potency, µM (doses to about 37.8 µM), without a hit: at the top dose activity change, negative = inhibition, actives largely listed as inhibitors; hit rate 1.8% among 300,000; AID 540276; calls by dose curve; tested in HEK293 cells
Lassa entry inh: inhibitors of Lassa virus binding or cell entry | Lassa virus pseudotype entry inhibition, cell reporter | hit rate 1.2% among 300,000 | Potency, µM (top dose mostly 37.9 µM), without a hit: at the top dose activity change, negative = inhibition, hits mostly inhibitors; calls by dose curve; tested in HEK293 cells; also: nearly all actives have a fitted effect of over 50% in size
Sm TGR block: S. mansoni TGR enzyme inhibition; Q962Y6; purified TGR, DTNB reduction, TNB absorbance 405 nm; Potency, µM (highest dose often 114 µM), inactives show at the top dose activity change, negative = inhibition, actives largely listed as inhibitors; hit rate 3% among 360,000; AID 485364; also: nearly all actives have a fitted effect of over 60% in size
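TGR 20 nM + NADPH 100 uM (dispensed conc.), cpd preinc 15 min RT; start with NADPH (500 uM addition) then DTNB (15 mM addition). Kinetic TNB absorbance, 405 nm filter. Four-parameter Hill fit across titration.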
FMDV inh: foot and mouth disease virus antiviral activity. FMDV antiviral cell-based qHTS. Potency, µM (doses to about 57.9 µM), without a hit: at the top dose activity change, negative = inhibition, usual class: inhibitors. hit rate 1.2% among 410,000; calls by dose curve; tested in HEK293T cells; also: read-out not given here; nearly all actives have a fitted effect of over 45% in size
Starred values were filed as active, the others as inactive; ? = inconclusive; / = not tested or not shown; ! = not confirmed by another sample; [ ] = dose if it differs, or a comment. Unless noted, calls follow the shape of the dose curve; as a rule, active = well fitted curve in the direction sought with a large enough effect; inconclusive = small, poorly fitted or top-dose-only effect, or another doubt; inactive = no such curve, though single readings can be large; an effect the other way counts as inactive or inconclusive. % is scaled to controls: 0 for no effect and ±100 for the full control effect; potency is read from the fitted curve at half-maximal effect.

SMILES	RE007 growth inh	HCV inh	MARV entry inh	Lassa entry inh	Sm TGR block	FMDV inh
Cc1cc(C)nc(N2CCC(C(=O)N3CCN(c4cc(Cl)ccc4C)CC3)CC2)n1	10%	13µM*	?	-11%	1%	28µM*
O=c1[nH]c2ccccc2n1C1CCN(C(CCc2ccccc2)c2nnnn2C2CCCC2)CC1 (configuration not stated)	-5%	/	/	/	/	35µM*
Cn1cc(-c2cc3n(n2)CCC(=O)N3CC(=O)NCc2ccccc2)c2ccccc21	/	/	/	9%[46.1 µM]	-12%	9%
CC(C)(C)c1ccc(C(=O)Nc2ccccc2C(=O)OCc2cc(=O)n3ccsc3n2)cc1	/	/	/	32%[46.1 µM]	5%	38%
CCN(CC)C(C(=O)NC1CCCCC1)c1ccc(C)cc1 (configuration not stated)	-18%	7%	6%[46.1 µM]	1%	-2%	8%
Cc1ccccc1C(OCCN(C)C)c1ccccc1 (configuration not stated)	5%[18.4 µM]	?	13µM*!	?	0%	-10%
COc1ccc(CC(=O)Nc2cccc(S(=O)(=O)N3CCOCC3)c2)cc1OC	-10%	3.5µM*	/	/	-1%	?
Cc1cnc(CNc2cc(-c3ccoc3)ncn2)cn1	/	/	/	/	/	-23%
COc1cccc(NC2c3ccccc3C(=O)N2Cc2ccco2)c1 (configuration not stated)	7%	?	/	/	40µM*	-23%
CC1CCCCN1CCNC(=O)c1ccc2c(=O)n(CCc3ccccc3)c(=O)[nH]c2c1 (configuration not stated)	18%	11µM*	?	?	-25%	27%
CCN(CC)CCN(C(=O)c1cc2ccccc2cc1OC)c1nc2ccc(F)cc2s1	-5%	?	5.6µM*	-20%[46.1 µM]	0%	-29%
COc1cc(/C=C(/C#N)c2nc3ccccc3[nH]2)ccc1Oc1ncccc1[N+](=O)[O-]	-1%	2.5µM*	-15%	?	13%	3%
CN1C(=O)C(=Cc2ccc(N3CCOCC3)o2)C(=O)N(C)C1=O	-1%	8%	?	-6%	?	13%
O=C(NCCOc1cccc2cccnc12)c1cccs1	-5%	-9%	-22%[46.1 µM]	-23%[46.1 µM]	5%	-12%
Cc1ccc(S(=O)(=O)NCC(=O)N(CC(=O)NCc2ccco2)Cc2ccc(F)cc2)cc1	3%	4%	-17%[46.1 µM]	6%	3%	5%
CC(C)N(CCC(=O)c1ccc2ccccc2c1)Cc1ccccc1	4µM*	-27%	13µM*	5.2µM*	0.13µM*	-29%
Cc1oc(-c2ccccc2F)nc1CS(=O)(=O)CC(=O)N1CCCCCC1	-3%	-27%	1%	/	11µM*	-23%
Cc1cc(C)n2nc3ccccc3c2n1	2%	-26%	9%	-1%	2%	/
Cc1cc2c(c(-c3cnccn3)c1)OC(CNC(=O)c1ccccc1C(F)(F)F)C2 (configuration not stated)	/	/	/	/	/	-9%
CCOC(=O)c1[nH]c(Cc2[nH]c(C(=O)OCC)c(C)c2CCC(=O)OC)c(CCC(=O)OC)c1C	-7%	?	0%	?	7.9µM*	2%
Cc1ccc(NC(=O)Cn2nc(C(=O)O)c3ccccc3c2=O)cc1S(=O)(=O)N1CCCCC1	-11%	18%	-27%	3%	/	40µM*
Cc1ccc(-c2ccccc2)n1-c1cccc(C(=O)O)c1	?	27%	/	/	20µM*	4%
CC(=O)CCC1CC(c2ccc(Cl)cc2)=NO1 (configuration not stated)	-12%	2.8µM*	/	/	-1%	28%
COc1ccc(C(C[N+](=O)[O-])c2c(C)[nH]n(-c3ccccc3)c2=O)cc1 (configuration not stated)	11µM*	-9%	-10%[46.1 µM]	4%	18µM*	-1%
Cc1cc(C)cc(NC(=O)Cn2cc(C(=O)c3ccccc3)c(=O)c3ccc(C)nc32)c1	/	/	/	16%[46.1 µM]	11%	-13%
SMILES	RE007 growth inh	HCV inh	MARV entry inh	Lassa entry inh	Sm TGR block	FMDV inh
O=C(Nc1cc(N2CCOCC2)ncn1)NC1(C(F)(F)F)Oc2ccccc2O1	-15%	?	?	-28%	13µM*	-28%
N#C/C(=C/c1ccc(C(=O)O)cc1)C(=O)Nc1ccccc1	-11%	6%	?	15%	-4%	0%
NC(=O)c1ccccc1-c1noc(-c2ccccc2F)n1	/	/	/	/	-1%	/
COC(=O)c1c(Cl)c2n3ccccc3c(C)c(-c3ccccc3)c-2c1C(=O)OC	-30%	13µM*	?	-26%	-26%	?
CCOc1ccc(NC(=O)CSc2nnc3c(C)cc4ccccc4n23)cc1	/	/	3%[46.1 µM]	6%[46.1 µM]	3%	-21%
CCN(c1ccccc1)S(=O)(=O)c1cccc(C(=O)NCC(c2ccco2)N2CCCCC2)c1 (configuration not stated)	-7%	10µM*	?	-28%	/	-10%
CCSc1nc(O)c(C2OC(=O)c3c2ccc(OC)c3OC)c(=O)n1-c1ccccc1 (configuration not stated)	-7%	1%	0%	13%	7.1µM*	-7%
CCOc1ccc(CCN2C(=S)N([C@@H](Cc3ccccc3)CN3CCC[C@@H]3CN3C(=S)NC[C@@H]3CC(C)C)C[C@@H]2Cc2ccccc2)cc1	4%	/	/	/	/	-15%
CCOC(=O)C1=C(C)Nc2sc(C(=O)c3ccc(C)cc3)c(N)c2C1c1ccc(C(=O)OC)cc1 (configuration not stated)	17%	?	?	?	-1%	-17%
COC(=O)C1=C(C)NC(C)=C(C(=O)OCCCN2CCC(c3ccccc3)(c3ccccc3)CC2)C1c1cccc([N+](=O)[O-])c1 (configuration not stated)	/	/	/	/	/	21%[39.8 µM]
COC(=O)c1ccccc1-c1cc(C)cc2c1OC(CNC(=O)c1ccn(C)n1)C2 (configuration not stated)	/	/	/	/	/	10%
O=C(Nc1ccccc1)c1cc(C2COCCN2C(=O)c2cccs2)on1 (configuration not stated)	14%	/	/	/	/	-3%
CCc1cc(-c2cnnn2CCc2c[nH]c3ccccc23)ccc1-c1cn(CC(C)C)nn1	-12%	/	/	7.9µM*	/	-23%
O=C(c1ccc(Br)cc1)c1sc(N2CCOCC2)nc1-c1ccccc1	-6%	7.9µM*	?	?	-2%	?
c1ccc(-c2cc3ccccc3nc2N2CCCC2)cc1	-15%	?	-1%	3%	0%	-22%
Clc1ccc(-c2csc(N/N=C/c3cccnc3)n2)c(Cl)c1	26%	?	?	7.3µM*	-17%	-9%
O=C(OCc1nc2scc(-c3ccccc3)c2c(=O)[nH]1)c1cc(Cl)ccc1[N+](=O)[O-]	-5%	-2%	?	17%	0%	?
CCC(COC)Oc1cc(NCc2ccccc2)c2ncn(C(C)C)c2c1 (configuration not stated)	-12%	11µM*	/	/	28µM*	-9%
Cc1cc(C)cc(C(=O)NCc2nc(-c3cccc(NC(=O)c4ccccn4)c3)oc2C)c1	/	/	/	/	/	27%
CCOc1ccc(CNC(=O)c2ccc(Sc3ccc(Cl)cc3)c(NC(C)=O)c2)cc1	-2%	-29%	?	?	-3%	-30%
